Screens (PubChem BioAssay)
p53ts 39C kill – p53ts cell cytotoxicity, nonpermissive temperature; H1299-p53A138V viability at 39C, ATP luminescence, 24 h; Potency, µM (titrated, usually from 46.1 µM), actives largely listed as cytotoxic; 130,000 tested, 1.5% active; AID 902; note: nearly all actives have a fitted effect of over 55% in size
Luciferase inh – inhibitors of firefly luciferase. 72,000 tested, 2.2% active. Potency, µM (titrated, usually from 57.1 µM), hits mostly inhibitors. P08659. purified firefly luciferase, luminescence, 8 min; note: nearly all actives have a fitted effect of over 40% in size
Target sequence (P08659 whole entry, looked up): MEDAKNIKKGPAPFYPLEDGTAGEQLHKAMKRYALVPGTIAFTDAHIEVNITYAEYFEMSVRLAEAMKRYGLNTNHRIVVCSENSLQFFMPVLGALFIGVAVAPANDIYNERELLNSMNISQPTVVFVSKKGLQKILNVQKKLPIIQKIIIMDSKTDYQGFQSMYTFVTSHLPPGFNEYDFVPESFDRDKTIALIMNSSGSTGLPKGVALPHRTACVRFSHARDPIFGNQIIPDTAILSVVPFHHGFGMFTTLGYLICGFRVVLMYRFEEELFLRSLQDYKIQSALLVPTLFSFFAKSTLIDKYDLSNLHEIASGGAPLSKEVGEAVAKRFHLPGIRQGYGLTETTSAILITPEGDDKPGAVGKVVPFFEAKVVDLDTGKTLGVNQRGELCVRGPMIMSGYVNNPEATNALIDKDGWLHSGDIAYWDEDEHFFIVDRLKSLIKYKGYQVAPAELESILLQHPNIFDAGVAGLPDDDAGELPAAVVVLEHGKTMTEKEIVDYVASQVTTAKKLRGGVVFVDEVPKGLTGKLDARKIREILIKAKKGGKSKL
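Compounds were tested as concentration series (qHTS) against purified P. pyralis luciferase with luciferin and 10 uM ATP in 50 mM imidazole pH 7.2, 50 mM KCl, 7 mM MgCl2, 0.01% Tween 20, 0.05% BSA. Luminescence was read after 8 min at ambient temperature.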
p53ts 32C kill – p53ts cell cytotoxicity, permissive temperature | H1299-p53A138V at 32C, ATP luminescence viability, 24 h | Potency, µM (series often up to 46.1 µM), hits mostly cytotoxic | 130,000 tested, 0.93% active | AID 924; note: nearly all actives have a fitted effect of over 55% in size
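ATP-content luminescence (ATPlite) read-out after 24 h compound exposure at 32C in H1299-p53A138V cells (600/well). Tested up to 46 uM. Normalized to DMSO (0%) and 100 uM tamoxifen (100% killing); Hill-fit AC50.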
Of the large screens only hits and unclear results are named; the others gave an inactive call. Hits are enriched below; roughly 2.6% of the tested compounds scored in any of these assays. Calls come from the whole dose curve; as a rule, active = well fitted curve in the direction sought with a large enough effect; inconclusive = small, poorly fitted or top-dose-only effect, or another doubt; inactive = no such curve, though single readings can be large; an effect the other way counts as inactive or inconclusive.

CCOC(=O)c1c(NC(=O)Nc2ccc(F)cc2)sc(C(=O)N(C)C)c1C	none (no result: Luciferase inh)
Cc1ccc2nc(/C(C#N)=N/O)[nH]c2c1	p53ts 39C kill inconclusive, Luciferase inh 25µM, p53ts 32C kill 7.9µM
COc1ccc(C)cc1NC(=O)CSc1nnc(-c2ccc(Br)cc2)o1	none
CC(C)CCNC(=O)CSCc1cnn(-c2ccccc2)c1-n1cccc1	none (no result: Luciferase inh)
COC(=O)c1ccc(C(NC(=O)OCc2ccccc2)/C(F)=C/[C@@H](C)C(=O)N(C)Cc2cccnc2)cc1 (some centres undefined)	none (no result: Luciferase inh)
COC(=O)c1ccc(OCC(=O)c2ccc(O)cc2O)cc1	p53ts 39C kill 13µM, Luciferase inh 13µM, p53ts 32C kill 13µM
COc1cccc(-c2nccc(NCc3cccc(C)c3)n2)c1	none
O=S(=O)(NCC(c1ccccc1)N1CCNCC1)c1ccc(Cl)cc1 (centres undefined)	none
CCOc1ccc(CNC(=O)c2sc3ncnc(N(C)C4CCCCC4)c3c2C)cc1	none (no result: Luciferase inh)
CC(=O)N1CCC[C@@]2(CCN(Cc3ccc(C#N)cc3)C2)C1	none
Cc1cc(=O)[nH]c(SCCOc2ccc(OC(C)C)cc2)n1	p53ts 39C kill inconclusive, Luciferase inh 15.8µM, p53ts 32C kill inconclusive
COc1ccc(-n2c(=O)c(CCc3ccccc3)nc3cncnc32)cc1	none
COC(=O)c1cc2oc3ccccc3c2n1Cc1nc(-c2cccc(Cl)c2)oc1C	none (no result: Luciferase inh)
Cn1cc(S(=O)(=O)N2CCOCC2)cc1C(=O)Nc1ccc(Cl)c(C(F)(F)F)c1	none (no result: Luciferase inh)
O=c1c(-c2cccs2)nc2cnc(N3CCNCC3)nc2n1CCc1ccccc1	p53ts 39C kill 16µM, p53ts 32C kill inconclusive
CN(C)c1nc(N)c(C(=O)Nc2cccnc2)nc1Cl	p53ts 39C kill 5µM, p53ts 32C kill 13µM (no result: Luciferase inh)
CC(NC(=O)CN(c1ccc(Cl)cc1Cl)S(=O)(=O)c1ccccc1)c1ccccc1 (centres undefined)	none (no result: Luciferase inh)
O=c1c(-c2cccc(Cl)c2)nc2cncnc2n1Cc1ccccc1Cl	none
CC(C)(C)c1ccc(C2Sc3ccccc3NC3=C2C(=O)c2ccccc23)cc1 (centres undefined)	none (no result: Luciferase inh)
CC(=O)N1c2ccc(S(=O)(=O)NCC3CCC(C(=O)Nc4cc(C)ccc4C)CC3)cc2CC1C (centres undefined)	none (no result: Luciferase inh)
COCCCNC(=O)C1CCCN(c2ncnc3onc(C)c23)C1 (centres undefined)	none (no result: Luciferase inh)
CCOC(=O)c1ccc(NC(=O)c2cc3ccccc3o2)cc1	Luciferase inh inconclusive
CCOc1ccc(-c2nnc(N(CC)C(=O)C3CCC3)s2)cc1	p53ts 39C kill inconclusive, Luciferase inh 16µM
CCOC(=O)c1c(C)nc(-c2ccccc2)nc1N	p53ts 39C kill inconclusive, Luciferase inh 25µM
COC(=O)c1c(NC(=O)c2ccc(C)o2)sc2c1CCCCC2	none
COC(=O)c1ccc(NC(=O)Cn2ccn3nc(-c4ccc(OC)cc4)cc3c2=O)cc1	none (no result: Luciferase inh)
CC[C@H]1C2=C3C(CC[C@H]4C(OCc5ccc(F)cc5C(F)(F)F)OC[C@](C)([C@@H]34)N(C(=O)OC(C)(C)C)C2)C(COC)C1COC (some centres undefined)	none (no result: Luciferase inh)
CCOC(=O)Cn1c(=O)oc2cc(S(=O)(=O)N3CCC(C(=O)OCC)CC3)ccc21	none (no result: Luciferase inh)
Cc1cc(=O)[nH]c(SCCOc2ccc3c(c2)CCC3)n1	none
Cc1ccc(Cl)cc1-n1c(SCC(=O)NCc2ccccc2)nc2n[nH]c(C)c2c1=N	p53ts 39C kill inconclusive (no result: Luciferase inh)
c1cn2c(NC3CCCC3)c(-c3ccc(N4CCOCC4)cc3)nc2cn1	p53ts 39C kill 16µM, Luciferase inh 2.5µM, p53ts 32C kill 10µM
Nc1c(Br)cc2oc(-c3ccccc3)nc2c1Br	none (no result: p53ts 32C kill)
Cc1ccc2oc(-c3ccc(C)c(NC(=O)c4ccc(-c5ccccc5[N+](=O)[O-])o4)c3)nc2c1	none (no result: Luciferase inh)
CCN(C(=O)Cn1c(C(=O)OC)cc2sc(Cl)cc21)c1cccc(C)c1	none (no result: Luciferase inh)
Cc1nc2c(sc3nc4c(cc32)COC(C)(C)C4)c(=O)n1CC(=O)NCc1ccco1	none
COc1ccc(-c2nnc(N)s2)cc1	p53ts 39C kill inconclusive, Luciferase inh inconclusive
c1ccc(C[n+]2cccc(-c3cc4ccccc4[nH]3)c2)cc1	none
N#Cc1c(/N=C/c2cc3ccccc3s2)sc2c1CCC2	none (no result: Luciferase inh)
CCCOc1ccc(N2C(=O)CC(SCCN)C2=O)cc1 (centres undefined)	p53ts 39C kill 10µM, Luciferase inh inconclusive, p53ts 32C kill 13µM
COc1ccc(C(=O)n2nc(-c3ccco3)nc2NCc2cccs2)cc1OC	none (no result: Luciferase inh)
Cn1c(CNc2nc3ccccc3n2C)nc2ccccc21	none
COc1ccc(CNC(=O)c2nc(Cn3nc(C)c(Br)c3C)no2)cc1OC	none (no result: Luciferase inh)
COc1ccc(C(=O)NCC(c2cccnc2)N2CCN(c3ccccc3)CC2)cc1OC (centres undefined)	p53ts 39C kill inconclusive, p53ts 32C kill 10µM
CC1=C(/C=C/C(C)=C/C=C/C(C)=C/C(=O)Nc2ccc(O)cc2)C(C)(C)CCC1	p53ts 39C kill 16µM, p53ts 32C kill inconclusive (no result: Luciferase inh)
Brc1cccc(-c2nnc(-c3ccccc3)o2)c1	Luciferase inh 16µM, p53ts 32C kill inconclusive
O=Nc1ccc(Nc2ccccc2)cc1	none (no result: Luciferase inh)
CCC(C)NC(=O)CSc1nc2cc3c(cc2c(=O)n1CCCCCC(=O)NCc1ccc2c(c1)OCO2)OCO3 (centres undefined)	none (no result: Luciferase inh)
Cn1c(SCc2ccc(C#N)cc2Cl)nc2ccccc21	p53ts 39C kill inconclusive, Luciferase inh 16µM, p53ts 32C kill inconclusive
Cc1cccc(C(=O)Nc2nc3c(s2)CCCC3)c1	p53ts 39C kill 13µM, p53ts 32C kill 10µM (no result: Luciferase inh)
CCOc1ccc(CC(=O)Nc2nnc3n2CCS3)cc1	none (no result: Luciferase inh)
COc1cc2c(cc1OC)C(=O)N(C)CC2	none
COc1cccc(-c2nccc(NCc3ccccc3)n2)c1	p53ts 39C kill 13µM, p53ts 32C kill 20µM
CC(C)c1ccc(-c2noc(SCC(=O)N(C)c3ccc(F)cc3)n2)cc1	none (no result: Luciferase inh)
O=C(NCC1CCN(Cc2cccc(Cl)c2)CC1)Nc1ccc(F)c(Cl)c1	p53ts 39C kill inconclusive (no result: Luciferase inh)
Cc1ccc2nc(Nc3ccc4[nH]c(=O)[nH]c4c3)c(-n3nc(C)cc3C)nc2c1	p53ts 39C kill inconclusive, Luciferase inh 3.98µM, p53ts 32C kill inconclusive
COc1ccc(C2=Nc3ccccc3N(CC(=O)Nc3cccc(C(C)=O)c3)C(=O)C2)cc1	none (no result: Luciferase inh)
Cc1cc(C)c2sc(N3CCN(C(=O)C4CC4)CC3)nc2c1	p53ts 39C kill 7.9µM, p53ts 32C kill inconclusive (no result: Luciferase inh)
CCCC(=O)Nc1cc(-c2nc3cccnc3s2)ccc1C	p53ts 39C kill inconclusive (no result: Luciferase inh)
COc1ccc2c(c1OC)CCC2=O	none (no result: Luciferase inh)
CC(C)C(=O)Nc1ccc2nc(SCC(=O)N3CCc4ccccc43)sc2c1	none (no result: Luciferase inh)
Clc1ccccc1/C=C\c1ccnc2ccccc12	none
Cc1cc(C)cc(C(=O)N2CC(=O)Nc3ccc(C)cc3C2c2ccccc2)c1 (centres undefined)	none (no result: Luciferase inh)
CCN1CCN(C(=O)c2cc3c(=O)n4ccccc4nc3n2Cc2ccccc2)CC1	p53ts 39C kill 13µM, Luciferase inh 7.9µM, p53ts 32C kill 13µM
FC(F)(F)c1cccc(N2CCN(c3nc4ccccc4n4cnnc34)CC2)c1	p53ts 39C kill 16µM (no result: Luciferase inh)
CC(=O)Nc1cccc(-c2nnc(SCC(=O)c3cc([N+](=O)[O-])ccc3Cl)o2)c1	p53ts 39C kill 13µM, p53ts 32C kill inconclusive (no result: Luciferase inh)
CCOc1ccc(C(=O)Nc2onc3c2CCCC3)cc1	p53ts 39C kill 15.8µM, p53ts 32C kill 6.31µM (no result: Luciferase inh)
COc1ccc2nc(NC(=O)c3cnccn3)sc2c1	p53ts 39C kill inconclusive, Luciferase inh 13µM, p53ts 32C kill inconclusive
